Compound activity as filed in PubChem.
Hits are enriched below; roughly 13% of the tested compounds scored in any of these assays.
HCMV inh – qHTS Assay for inhibitors of the human cytomegalovirus (HCMV); 410,000 compounds, 4.5% hits; activity change, negative = inhibition, % at 57.5 µM; HFF cells, HCMV-luciferase reporter, 72 h; active compounds read low; in the data active = activity change below about -60%; inconclusive = no clear call, values can overlap the other calls; inactive = above about -39%
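HFF cells seeded 16 h at 37C, treated with compounds, infected with luciferase-reporter HCMV at MOI 1 PFU/cell; luciferase read at 72 h post infection, normalized to buffer-only and Salinomycin controls.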
Pf growth 96h – Primary qHTS for delayed death inhibitors of the malarial parasite plastid, 96 hour incubation | Potency, µM (titrated, usually from 28.7 µM), inactives show top-dose activity change, negative = inhibition, most hits filed as inhibitors | P. falciparum luciferase reporter growth, 96 h | AID 504834, 2011 | 320,000 compounds, 6.9% hits; also: potency is read from the fitted curve at half-maximal effect
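Delayed-death screen, second-generation endpoint: infected erythrocytes, 2% hematocrit, 0.05% parasitemia final; 96 hours at 37 C, 5% CO2; luciferase detection reagent; luminescence decrease equals reduced growth.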
HCV inh – qHTS Assay for Inhibitors of Hepatitis C Virus (HCV). 340,000 compounds, 3.4% hits. AID 651820, 2012. Huh7.5.1 HCVcc-Cre infection, luciferase reporter, 44 h. Potency, µM (titrated, usually from 41.8 µM), inactives show at the top dose activity change, negative = inhibition, usual class: inhibitors; also: potency is read from the fitted curve at half-maximal effect
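Infectious HCV cell culture screen: compound-treated cells (1,000/well, pre-plated 4 h) are infected with HCVcc-Cre at roughly 0.5 moi and grown 44 h. Infection is quantified by luciferase signal after 15 min substrate incubation at room temperature.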
Pf growth 48h – Primary qHTS for delayed death inhibitors of the malarial parasite plastid, 48 hour incubation; 310,000 compounds, 5.9% hits; P. falciparum luciferase growth in erythrocytes, 48 h; Potency, µM (doses to about 28.7 µM), without a hit: at the highest dose activity change, negative = inhibition, actives largely listed as inhibitors; also: potency is read from the fitted curve at half-maximal effect
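Luminescence readout; reporter = integrated firefly luciferase in P. falciparum. RBC culture at 2% hematocrit, 0.1% parasitemia final, 37 C/5% CO2; decreased signal taken as growth inhibition.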
An asterisk follows results filed as active; ? = inconclusive; nt = not tested or not shown. Unless noted, calls follow the shape of the dose curve; as a rule, active = well fitted inhibition curve with a large enough effect; inconclusive = small, poorly fitted or top-dose-only effect, or another doubt; inactive = no such curve, though single readings can be large or run the other way. % is scaled to controls: 0 for no effect and ±100 for the full control effect.

SMILES	HCMV inh	Pf growth 96h	HCV inh	Pf growth 48h
Cc1cnn(-c2nc(-c3ccccc3)cc(-c3ccccc3)n2)c1	?	-13.6%	7.94µM*	?
C=C(C)Cn1c(SCC(=O)Nc2cccc(C)c2)nc2sc3c(c2c1=O)CCCC3	6.2	nt	nt	nt
CC(C)(C)c1ccc(Oc2ccc(NC(=O)CCC(=O)OCC(=O)c3ccccc3)cc2)cc1	-8.6	nt	nt	nt
Cc1cc(C)c2nc(C)cc(N/N=C/c3ccc(O)cc3)c2c1	-99.9*	-2.2%	11.2µM*	0.131µM*
O=C1c2cccc3cc([N+](=O)[O-])cc(c23)C(=O)N1CC1CCCO1 (centres undefined)	-63.2*	?	?	?
Cc1cc(C)c(/C([O-])=C(/C(=S)Nc2ccc(SC(F)F)cc2)[n+]2ccccc2)cc1C	?	?	?	11.7µM*
COCCCNC(=O)CCn1c(=O)c2ccccc2n(CC(=O)Nc2cc(Cl)ccc2OC)c1=O	13.0	nt	nt	nt
COc1ccc(NC(=O)CSC2=Nc3ccccc3C3=NC(CCC(=O)NCc4ccc(F)cc4)C(=O)N23)cc1Cl (centres undefined)	-15.0	nt	nt	nt
O=C(Oc1ccccc1)c1ccccc1C(=O)Oc1ccccc1	5.1	nt	-4.6%	nt
COc1ccc(C)cc1NC(=O)c1cc2c(s1)-c1ccccc1SC2	-16.5	nt	nt	nt
Cc1ccc(N(CC(=O)NCCc2ccc(Cl)cc2)S(=O)(=O)N(C)C)cc1	10.6	nt	nt	nt
CCC(C)N(C)Cc1cccc(C2(O)CCN(S(=O)(=O)c3ccc(F)c(C)c3)CC2)c1 (centres undefined)	-31.8	?	?	13.1µM*
Cc1ccc2cc(CN(C(=O)c3cccnc3)C(C)C)c(=O)[nH]c2c1	22.4	?	-12.2%	11.7µM*
O=C(COc1ccc(S(=O)(=O)NC2CCCCC2)cc1)NCc1ccccn1	10.2	4.15µM*	6.1%	0.8%
CN(NC(=O)c1cccc(Cl)c1)c1nc(-c2ccccc2)nnc1C(F)(F)F	-4.9	?	-27.4%	-9.9%
Fc1ccccc1-n1ncc2c1ncn1nc(-c3ccccc3Cl)nc21	-1.8	nt	nt	nt
COc1ccc(N2CCOCC2)c(NC(=O)c2cccc3ccccc23)c1	-30.1	6.6%	?	3.7µM*
CCCc1[nH]n(-c2ccc([N+](=O)[O-])cc2)c(=O)c1C=NCCCn1ccnc1	-11.2	14.4%	?	13.1µM*
CCOC(=O)C1CCN(Cc2cc(Cl)c3ccccc3c2O)CC1	nt	1.17µM*	-25.2%	1.17µM*
COc1ccc(C(=O)Nc2nnc(S(=O)(=O)N3CCCc4ccccc43)s2)cc1	34.3	nt	nt	nt
Cc1cccc(Cn2cc3c(=O)n(CC(=O)Nc4c(C)cccc4C)nc-3c3cc(F)ccc32)c1	5.1	nt	nt	nt
CN(C)C(CNC(=O)CSc1nc2sc3c(c2c(=O)n1C)CCCC3)c1ccccc1 (centres undefined)	-27.3	11.7µM*	?	?
COc1ccc(N2CCN(C(=O)CS(=O)(=O)c3cccc4nsnc34)CC2)cc1	0.4	nt	nt	nt
CCOc1ccccc1CNC(=O)C1CCN(S(=O)(=O)c2ccc3c(ccn3C)c2)CC1	-3.1	nt	nt	nt
OCCNCC(O)Cn1c2ccccc2c2ccccc21 (centres undefined)	22.7	?	7.8%	34.0%
SMILES	HCMV inh	Pf growth 96h	HCV inh	Pf growth 48h
COc1ccc(CC(NC(C)=O)C(=O)NC2CCN(c3nnnn3-c3ccccc3)CC2)cc1 (centres undefined)	-14.9	8.5%	5.1%	-12.7%
CN(N=Nc1nc[nH]c1C(N)=O)C1CCCCC1	-10.0	nt	nt	nt
COc1ccccc1C(=O)NCCSc1c(C)[nH]c2ccccc12	-39.2	nt	nt	nt
O=C(COc1ccc(Br)cc1)Nc1ccc(C(=O)OC2CCCCC2)cc1	6.3	nt	nt	nt
C#CCOCCOCCOCCNc1nc(N2CCOCC2)nc(N2CCN(C(=O)[C@H](Cc3cc4ccccc4[nH]3)n3cc([C@@H](N)C(C)CC)nn3)CC2)n1 (some centres undefined)	?	2.94µM*	3.7%	?
CCOC(=O)N1CCc2c(sc(NC(=O)C3COc4ccccc4O3)c2C(N)=O)C1 (centres undefined)	-96.6*	9.28µM*	15.8µM*	?
COc1c([N+](=O)[O-])c(=O)n(-c2ccccc2)c2ccccc12	-19.7	35.4%	-13.3%	18.0%
CCc1cccc(C)c1NC(=O)c1cc(-c2ccncc2)nc2ccccc12	-11.8	9.28µM*	?	10.4µM*
COc1cc2nc(SCC(N)=O)n(CCC3=CCCCC3)c(=O)c2cc1OC	-26.0	13.1µM*	-12.5%	-12.1%
COc1ccc(NC(=O)c2ccco2)cc1NC(=O)COc1ccc(Cl)c(C)c1	-6.2	nt	nt	nt
CC(=O)Nc1ccc(NC(=O)c2nc(S(=O)(=O)Cc3cccc(C)c3)ncc2Cl)cc1	-101.3*	?	?	27.1%
C=CCOc1ccc(Br)cc1/C=N/O	-1.3	26.0%	11.2µM*	nt
Cc1ccc(-c2cc(NC(=O)Cc3c(C)[nH]c4ccccc34)ccc2Nc2cccnc2)cc1	3.5	nt	nt	nt
O=C(CN1C(=O)C2CCCCN2c2ccc(C(=O)N3CCCC3)cc21)NCc1cccc(Cl)c1 (centres undefined)	3.6	nt	nt	nt
CCCOc1ccc(CC2C(=O)Nc3ccc(Br)cc32)cc1 (centres undefined)	-31.0	nt	nt	nt
CC(=O)O[C@H]1[C@@H](O)[C@H](O)[C@H](Oc2c(O)c(C)c3c4c2[C@@H](C)CC[C@@H]4[C@@H](C)C[C@H]3C=C(C)C)O[C@H]1C	-96.9*	nt	?	nt
Cc1cc(C)nc(/N=C(\N)Nc2ccc(S(=O)(=O)Nc3nc(C)cc(C)n3)cc2)n1	nt	2.1%	nt	23.4%
O=C(N[C@H]1CC[C@H](CCNS(=O)(=O)c2ccc(Cl)cc2)O[C@@H]1CO)c1cccc(F)c1	-100.5*	nt	nt	nt
COc1ccc(-n2cc(CNC3CCC(O)CC3)c(-c3cccc(F)c3)n2)cc1 (centres undefined)	-27.4	?	-8.5%	?
COc1ccc(Nc2cc3c(cn2)cc(-c2cccc(F)c2)n3C)cn1	-37.6	nt	nt	nt
Cc1cccc(-c2noc(CN(C(=O)c3c(-c4ccccc4Cl)noc3C)C(C)C)n2)c1	17.5	?	10µM*	nt
CC(=O)c1cc(-c2ccccc2)n(CCC(=O)NC2CCCC2)c1C	-24.8	?	-6.2%	-6.5%
N#C/C(=C\c1ccc(N2CCOCC2)o1)c1ccccc1	51.9	408.5%	11.2µM*	10.0%
CN(C(=O)c1cc2c(s1)-c1ccccc1S(=O)(=O)C2)c1ccccc1F	0.0	?	-9.8%	?
c1ccc2c(c1)nnn1c3ccccc3nc21	nt	41.8%	nt	189.0%
SMILES	HCMV inh	Pf growth 96h	HCV inh	Pf growth 48h
O=c1oc2ccc(Cl)cc2cc1-c1nc(-c2cccs2)no1	-14.5	nt	nt	nt
Cc1ccc2oc(=O)c3cnn(CC(=O)Nc4ccccc4N4CCN(C)CC4)c3c2c1	?	?	14.1µM*	5.2%
CC(=O)NC1CC2CCCC(C1)N2S(=O)(=O)c1cccc(F)c1 (centres undefined)	64.0	8.28µM*	11.7%	nt
Nc1ncc(/C=C/CNC(=O)c2cc(Cl)c(Br)[nH]2)[nH]1	-14.6	nt	nt	nt
COc1cc(C(C#N)N2N=C(c3ccccc3)CC2c2ccccc2)ccc1O (centres undefined)	218.7	14.9%	-11.0%	50.7%
CC(=O)c1cc(Cl)ccc1OCC(=O)Nc1cccc(S(=O)(=O)N2CCCC2)c1	0.0	3.7µM*	-29.7%	?
CCCCCCCCCCCCCCCCCC(=O)OC[C@@H](O)[C@H]1OC[C@H](O)[C@H]1O	nt	12.7%	nt	-4.0%
COc1ccccc1NC(=S)Nc1cccc2cnccc12	-79.3*	0.0%	10µM*	4.6%
CCn1nc(C)c(CN2CCN(Cc3cccc(OC)c3)C(CCO)C2)c1C (centres undefined)	17.9	11.7µM*	10.9%	-2.5%
